# The list is not random: actives were taken first. Their share in the collection is about 7.5%.
# NPC1 promoter act = activators of NPC1 promoter. Potency, µM (titrated, usually from 9.22 µM), for inactives: at the top dose activation, hits mostly activators. Huh7 NPC1 promoter luciferase reporter, 24 h. hit rate 2.4% among 320,000; also: % of control where 0% means no effect; nearly all actives have a fitted effect of over 60% in size
#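 Readout is luciferase luminescence, reflecting NPC1 promoter activation in stably transfected Huh7 cells after 24 h compound exposure at 37 °C in reduced-serum medium with 10% FBS.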
# ELG1 genotox = induces genotoxicity in HEK293T cells with luciferase-tagged ELG1 | HEK293T ELG1-luciferase reporter, luminescence, 16 h | Potency, µM (titrated, usually from 46 µM), without a hit: top-dose activity change, positive = activation, actives largely listed as activators | hit rate 1.3% among 330,000; also: % of control where 0% means no effect; nearly all actives have a fitted effect of over 60% in size
#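 16 hr compound incubation (37 °C, 5% CO2) of HEK293T cells carrying luciferase-tagged ELG1; luciferase then measured by ONE-Glo luminescence after 30 min at RT.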
# FLuc counter = firefly luciferase modulation, counter-screen for miR-21 project; P08659; purified FLuc, Km substrates, luminescence inhibition; Potency, µM (highest dose often 57.5 µM), inactives show at the top dose activity change, negative = inhibition, actives largely listed as inhibitors; hit rate 6.9% among 360,000;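 also: plate controls were vehicle for no effect and reference inhibitor for full effect; nearly all actives have a fitted effect of over 55% in size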
# Target sequence (P08659 whole entry, looked up): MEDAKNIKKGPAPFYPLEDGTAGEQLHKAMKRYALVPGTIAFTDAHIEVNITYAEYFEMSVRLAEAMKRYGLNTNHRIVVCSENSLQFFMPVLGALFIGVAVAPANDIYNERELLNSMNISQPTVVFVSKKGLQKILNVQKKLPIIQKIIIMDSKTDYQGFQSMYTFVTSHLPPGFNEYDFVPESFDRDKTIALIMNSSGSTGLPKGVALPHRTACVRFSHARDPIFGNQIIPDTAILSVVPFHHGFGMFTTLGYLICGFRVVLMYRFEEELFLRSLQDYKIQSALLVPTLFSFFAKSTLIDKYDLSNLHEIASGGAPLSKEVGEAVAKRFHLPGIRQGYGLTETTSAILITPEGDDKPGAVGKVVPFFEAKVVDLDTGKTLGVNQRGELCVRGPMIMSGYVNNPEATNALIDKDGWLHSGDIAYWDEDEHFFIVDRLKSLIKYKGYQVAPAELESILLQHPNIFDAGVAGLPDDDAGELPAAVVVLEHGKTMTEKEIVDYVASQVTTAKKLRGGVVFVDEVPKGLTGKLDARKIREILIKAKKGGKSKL
#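 Purified P. pyralis luciferase, 10 nM final, with Km-level 10 uM D-luciferin and 10 uM ATP in 50 mM Tris acetate pH 7.5, 10 mM Mg acetate, 0.01% Tween-20, 0.05% BSA; 6-point qHTS titration about 60 µM downward; luminescence read.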
# SMN2 splice up = increases expression of the SMN2 splice variant; HEK293 SMN2-luciferase splicing reporter, luminescence, 30-36 h; Potency, µM (highest dose often 46.1 µM), for inactives: at the highest dose activity change, positive = activation, usual class: activators; hit rate 2.8% among 210,000; also: % of control where 0% means no effect; nearly all actives have a fitted effect of over 55% in size
#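 HEK293 cells carry an SMN2 minigene-luciferase reporter in which exon 7 inclusion puts luciferase in frame. Cells were seeded at 2000 cells/well, attached for 10-12 hours, then exposed to compounds for 30-36 hours at 37C before ONE-Glo luminescence.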
# Rab9 promoter act = activates the Rab9 promoter. Huh7 Rab9 promoter-luciferase reporter, luminescence, 24 h. Potency, µM (highest dose often 9.22 µM), without a hit: at the highest dose activation, negative = inhibition, actives largely listed as activators. hit rate 2.8% among 320,000; also: % of control where 0% means no effect; nearly all actives have a fitted effect of over 60% in size
#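 Luciferase signal after 10 min detection reagent at ambient indicates Rab9 promoter upregulation; stably transfected Huh7 cells were treated 24 h with compound in DMSO at 37 °C, 5% CO2.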
# Starred values were filed as active, the others as inactive; u = inconclusive; x = no result shown. Calls follow the shape of the dose curve; as a rule, active = well fitted curve in the direction sought with a large enough effect; inconclusive = small, poorly fitted or top-dose-only effect, or another doubt; inactive = no such curve, though single readings can be large; an effect the other way counts as inactive or inconclusive. Potency is read from the fitted curve at half-maximal effect.
SMILES,NPC1 promoter act,ELG1 genotox,FLuc counter,SMN2 splice up,Rab9 promoter act
CCC(=O)Nc1ccc(C(=O)N/N=C/c2ccccc2[N+](=O)[O-])cc1,0.9%,u,-9.3%,13.2%,18.0%
O=C1C(Nc2ccccc2)=C(N2CCCCC2)C(=O)c2ccccc21,-38.0%,-0.9%,-9.2%,-57.8%,-26.5%
Cc1ccc(CONC(=O)c2cccc(C)c2)cc1,16.3%,-0.8%,u,x,u
CCc1ccc(C(=O)COC(=O)CNC(=O)Cc2ccccc2)cc1,2.5%,2.9%,16.9µM*,x,0.9%
COc1ccc(/C=C2/C(=N)N3N=C(CC(=O)N4CCCC4)SC3=NC2=O)cc1OC,1.2%,0.6%,-21.3%,x,0.0%
Cc1ccsc1/C=C1/SC(=O)N(CC(=O)N2CCCC2)C1=O,17.9%,3.5%,-11.7%,x,19.4%
COc1cccc(-c2cc(C(=O)NC3CCCCC3)no2)c1,u,u,6.01µM*,x,3.16µM*
COc1ccc(-c2nc3ccccc3s2)cc1O,u,0.651µM*,0.151µM*,-46.2%,4.5%
Cc1ccc(C(=O)CSc2nsc(C)c2C#N)cc1,3.55µM*,u,10.7µM*,12.6µM*,3.16µM*
O=C(NCCc1ccccc1)c1cc2ncc(Br)cn2n1,23.9%,16.4µM*,u,u,u
O=C(NNC(=O)c1cc(-c2ccncc2)nc2ccccc12)Nc1ccc(F)cc1,6.8%,-10.1%,u,x,11.5%
COc1cccc(CNS(=O)(=O)c2c(C(=O)N3CCC(C)CC3)c(C)n(C)c2C)c1,x,x,0.7%,x,x
COc1ccc(C2C(C(=O)N3CCN(c4ccccn4)CC3)CC(=O)N2c2ccc(OC)cc2)cc1 (configuration not stated),-2.0%,-14.7%,6.3%,10.1%,-3.5%
CC(=O)Nc1ccc2nc(NC(=O)COc3ccc(C)cc3)sc2c1,12.7%,7.2%,-6.9%,10.4%,15.9%
Cc1nn(Cc2ccccc2)c(Cl)c1/C=C/C(=O)OCC(=O)N(C)C1CCS(=O)(=O)C1 (configuration not stated),2.0%,1.4%,1.5%,-12.5%,-4.5%
O=C1c2ccccc2C(=O)N1CCSc1nncs1,-2.5%,4.6%,-11.9%,-5.0%,-4.1%
COc1ccc(NC(=O)Nc2ccc(CC(=O)O)cc2)cc1,-2.2%,-2.4%,13.5µM*,2.4%,3.8%
Cc1ccc(NC(=O)c2ccc(OC(=S)N3CCOCC3)cc2)cc1,u,u,-12.5%,2.1%,2µM*
N#CCCCn1c(=O)oc2ccccc21,-0.1%,-3.2%,1.4%,-4.9%,17.8%
CCCc1cc(C(=O)Nc2cc(Cl)ccc2O)no1,u,16.4µM*,10.7µM*,x,u
Cc1cccc(-c2noc(C3CCCCC3)n2)c1,x,x,3.01µM*,24.5%,x
CC(Oc1cccc(Br)c1)C(=O)N1CCCN(C)CC1 (configuration not stated),-0.1%,-7.3%,0.0%,x,-0.9%
O=C(NOCc1ccccc1)c1ccccc1,3.16µM*,6.51µM*,6.01µM*,x,1.78µM*
CC(C)CNC(=O)c1noc2c1CCCC2,-0.6%,11.1%,-4.5%,17.8%,-1.5%
COc1cc(NS(=O)(=O)c2ccc(OC)c(C)c2C)c(OC)cc1Cl,-25.5%,1.4%,1.8%,x,-33.9%
SMILES,NPC1 promoter act,ELG1 genotox,FLuc counter,SMN2 splice up,Rab9 promoter act
O=C(Oc1ccc2ccccc2c1Cl)N1CCCCCC1,1.12µM*,u,1.07µM*,12.6µM*,0.562µM*
Clc1ccc(-c2cn3c(n2)-c2ccccc2C3)cc1Cl,3.55µM*,u,0.849µM*,1µM*,2.51µM*
O=C(Nc1ccc2oc(-c3ccncc3)nc2c1)c1ccc2c(c1)OCO2,-1.7%,1.9%,u,x,-7.2%
CCOc1ccc(NC(=O)CCCc2cc(-c3ccc(OCC)cc3)on2)cc1,-1.2%,7.1%,-3.4%,13.9%,-0.3%
Cc1cc(C(=O)N/N=C2\CC(=O)c3ccccc32)c(C)n1-c1ccccc1,u,u,2.69µM*,10µM*,3.55µM*
COCCNC(=S)N/N=C/c1ccccc1C(=O)O,-0.7%,-7.4%,2.0%,4.0%,2.5%
COc1ccc2oc(C(=O)Nc3ccc(C)cn3)c(C)c2c1,2.51µM*,5.8µM*,1.9µM*,x,3.16µM*
CCOc1cc(C(=O)OCc2cc(=O)n3c(C)csc3n2)cc(OCC)c1OCC,x,x,-0.7%,x,x
O=C(Nc1nc(-c2cccs2)c(-c2ccccc2)s1)c1ccco1,-8.4%,3.8%,-2.8%,-8.9%,5.3%
CC(C)COc1ccc(-c2nnn(CC(=O)N3CCCC3)n2)cc1,17.9%,u,12µM*,8.5%,19.6%
CCCC(=O)Nc1ccccc1NC(=O)c1ccc(OCC)cc1,-7.5%,-3.3%,1.2%,-9.3%,0.6%
Cc1ccc(C(=O)Nc2ncc([N+](=O)[O-])s2)cc1,0.0316µM*,u,0.12µM*,x,0.0251µM*
COc1ccc(C2(c3ccc(OC)cc3)NC(=O)N(CC(=O)N(C)c3ccccc3)C2=O)cc1,3.55µM*,u,19µM*,x,2.24µM*
COC(=O)Cc1c(C(=O)OC)nnn1-c1ccc(OC)cc1,-12.2%,-17.2%,-0.8%,0.4%,6.8%
COC(=O)c1cccc(NS(=O)(=O)c2ccc(NC(C)=O)cc2)c1C,1.4%,-9.0%,-6.1%,-32.9%,-0.5%
O=C(Cn1cnc2ccccc2c1=O)c1ccc(Br)cc1,20.7%,u,u,x,u
COc1ccc(C2=CC(c3sccc3C)n3nnnc3N2)cc1 (configuration not stated),2.82µM*,u,-10.1%,19.7%,2.82µM*
Cc1ccc2nc(-c3ccc(NC(=O)C(C)N4C(=O)c5ccccc5C4=O)cc3)sc2c1 (configuration not stated),u,u,8.49µM*,11.2µM*,29.1%
O=C(COc1cccc(Cl)c1)Nc1ccc(N2CCOCC2)cc1,-0.9%,-2.7%,-2.0%,-25.0%,-2.2%
Cc1nn2cc(-c3ccc(N)cc3)nc2s1,1µM*,u,10.7µM*,12.6µM*,1µM*
Cc1ccccc1-c1nc2sc3c(c2c(=O)n1N)CCCC3,17.6%,2.91µM*,6.75µM*,-60.1%,22.8%
Cc1sc(NC(=O)c2cccs2)c(C(N)=O)c1C,17.5%,u,10.7µM*,10µM*,u
Cc1ccc2c(COC(=O)c3cnc(C)cn3)cc(=O)oc2c1,6.3%,0.4%,u,-4.0%,6.5%
CCN1C(=O)S/C(=C/c2cn(C)c3ccccc23)C1=O,-1.6%,5.2%,12µM*,14.5%,-1.5%
COc1ccccc1N1CCN(CC(=O)N(CC(C)C)c2c(N)n(CC(C)C)c(=O)[nH]c2=O)CC1,1.3%,-0.1%,-1.0%,-32.7%,4.1%
Cc1ccc(/C=C2/SC(=S)N(c3ccc(S(=O)(=O)Nc4nccs4)cc3)C2=O)cc1,-5.5%,-6.2%,u,x,-1.0%
COc1ccc(C(=O)/C=C/Sc2nc3ccccc3o2)cc1,-19.8%,9.3%,2.39µM*,x,-42.9%

# Assay outcomes from PubChem.
